Among all 52,000 sequences or so, about 210 (0.4%) were called active.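 The calls were made as follows: active = gene whose silencing raises cell survival under the drug, median off-target-corrected z-score across its silencing RNAs 2 or more; inactive = the rest.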 Only a selection was taken, and actives are over-represented in it overall.

The nature of this assay: Resistance to Poly (ADP-Ribose) Polymerase inhibitor: Gene Identification via Genome-wide siRNA Screen. The settings on record: mouse BRCA2 R2336H ES cells, olaparib, CellTiter-Glo viability; hits give high values. The gist of the method:
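Mouse BRCA2 R2336H ES cells were reverse-transfected with siRNA (20 nM final), treated at 48 h with 500 nM olaparib, and read by CellTiter-Glo after 72 h. Scores: MAD-based z per siRNA, median per gene, seed off-target correction.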
Background: Cellular ATP, detected with luciferase, serves as a proxy for viable cell number.
As to GCAGAUCUCUUACGUCAUCTT against Adam9, the z-score was 0.749 (inactive).

In the case of CCUAAAUUCGGUUUGAAUCTT against Fath, the z-score was 2.74 (active).

Consider CCUGCAGCUGUAAAACCUGTT against Mt4, for which the z-score is -0.909 (inactive).

Take GCCCAAUAUACUCUAAGGGTT against Cdh20: the z-score was 0.338 (inactive).

As for GACGGUGGGACUCACUGUUTT against Ors6, the z-score was -0.403 (inactive).

Consider AACAGCAUCUUUGUGGUCCTT against Ins1, for which the z-score is -0.451 (inactive).

Turning to GGCAAAAGUGGUUAUUGAATT against Itga6, the z-score is 3.02 (active).

Turning to GGCUACGAAACCAGAAGAUTT against Shd, the z-score was 0.117 (inactive).

As to GGAAGUUCAACACCUCCAGTT against BC023296, the z-score is -0.673 (inactive).

For the sequence GGCCUAAAUUGACAAACUUTT against Mgea5, the z-score was 0.366 (inactive).

On to GGAGAAAAGGAUGUUGUUATT against 2310005P05Rik, for which the z-score was 2.57 (inactive).

Regarding “GGAAGUCAGACAGAUUUAATT against Prss33”, the z-score was 3.17 (active).

Take GGAGAUGUGUGCUAUGUGGTT against Gzmb: the z-score is -1.14 (inactive).

With GGAUUCGGAAUACUACGAUTT against Abo, the z-score is 1.79 (inactive).

As to CCAGCACUCAAUCCUGUAATT against Olfr305, the z-score is -1.73 (inactive).

On to “GGUCUUCUACAACUCGGAATT against Sgpp1”, for which the z-score was -0.0398 (active).

As to GGUCUAUGUACUCGCCAAATT against Ptpns1, the z-score was -0.633 (inactive).

Take GCCUCAGAAAAACAUCUAUTT against BC008103: the z-score was 2.16 (inactive).

Consider GGGUUAUACCAAGUCCAUUTT against Mapk1, for which the z-score was 3.33 (active).

Take CCAACAAUCCGUAUCGACCTT against 4930425N13Rik: the z-score is -0.139 (inactive).

With GCUUAAAACAGACCAUUUUTT against 1700013G20Rik, the z-score was 0.824 (inactive).

Consider GGGAGAUCUUUAAGAGAAATT against Tcfap2a, for which the z-score is -0.65 (inactive).

GACCGAGUUCAAAGCGAACTT against Atp5e: the z-score is -2.59 (inactive).

On to GGUGAAACUGAAUAAAAUCTT against 4931406C07Rik, for which the z-score was 1.09 (inactive).

In the case of GGUCUCCCUUCAGUAUGAGTT against Ela3b, the z-score is 2.47 (active).

Take “GGUUCUUUAAUAGAACAUGTT against Tyrp1”: the z-score is -0.207 (inactive).

As for “GGAAAUUUCUUAGCACGAATT against Ppp4r1”, the z-score is 0.667 (inactive).

Regarding UCUGGAGUCUUAUCAAGGATT against 2210020M01Rik, the z-score was -0.752 (inactive).

In the case of GGGUGCUUAAUAAACAUAATT against Slc22a8, the z-score is 1.12 (inactive).

Regarding “CCCAUACUAAAAUUGUUGATT against Adam29”, the z-score was 2.32 (active).

For CCAUUUAACCGUAAGACGUTT against Krtap8-2, the z-score was 0.535 (inactive).

Consider CCUAUCUUUACCACAUAGATT against 9030624J02Rik, for which the z-score is -0.939 (inactive).

For GGAUGAAGAGAAAAAUUGATT against Slc20a1, the z-score was 2.96 (active).

Regarding CCGACAAAUAAAGGCUUUATT against Ddx52, the z-score is -0.0103 (inactive).

With GGGUAGACAGAAAGCCUUUTT against Olfr111, the z-score was -0.573 (inactive).

As to “GUUUUCUUGAGACAGUUAATT against 1810008A14Rik”, the z-score is -0.106 (inactive).

“GGAGCUUCUAGAGAAGAUCTT against Leng5”: the z-score was -2.29 (inactive).

Consider CCUAUAUGCGCUAUUUGAATT against 4732465J09Rik, for which the z-score was 0.557 (inactive).

For CCGGGUCAGGACAAUUCAUTT against Hsd17b1, the z-score was 1.29 (active).

With GGAACAGGAAUAACAUGACTT against V1re9, the z-score is 1.65 (inactive).

On to GGCCGACAAGCGAUCAAAATT against AU040829, for which the z-score is -0.237 (inactive).

GCUUGAUCAACAAGUGGAGTT against Nup62: the z-score was -1.64 (inactive).

Take “GGAAAGAAUAUGAGAAUGCTT against Reck”: the z-score was 2.07 (inactive).

In the case of CGUACAAGACCAACAGAAGTT against D8Ertd82e, the z-score is 2.36 (inactive).

Regarding GCAACAGGUUAGCGAAACCTT against Bid3, the z-score is 0.43 (active).

GGCCAUUAACAGCAGUCUGTT against Kifc1: the z-score is -2.66 (inactive).

With GGAAAUACGGCUUCAUCUATT against Cyp26a1, the z-score is 0.936 (inactive).

With “CCUGAGAACAUUUUAAUCATT against Tas2r116”, the z-score is -0.685 (inactive).

On to “GGCAUUCGAAGGGACAGAUTT against Arg2”, for which the z-score is -0.343 (inactive).

Consider CCUAGAUUGAAAAUUGUCATT against 1700049G17Rik, for which the z-score is -0.329 (inactive).

As to CGGACAGAUACAAUAGCUATT against BC057627, the z-score was 3.74 (active).

As for GGAAUGUAUCCAGGACUUCTT against Brd4, the z-score was -1.95 (inactive).

GGAGACAGAAUGCACAUUUTT against Tff3: the z-score is -1.75 (inactive).

Turning to GCUUACAUCCAAGCCGUCUTT against 4931440B09Rik, the z-score was 1.71 (inactive).

In the case of GGGAGAAGAAGAUACACCATT against Usp47, the z-score is 2.16 (active).

CCUAUGAAGCUCCAUUAUGTT against Madcam1: the z-score was 0.762 (inactive).

Take GCUGUUGCUGGCUAUUCUGTT against 5730409G15Rik: the z-score is 0.298 (inactive).

For the sequence GGACGUGACAGACAUUAUUTT against Htr5b, the z-score is -0.897 (inactive).

On to CCUGAAUUACCUCAUAUAUTT against Stat5b, for which the z-score was 0.922 (inactive).

As to GGUGUGACACCUAAGAUGATT against AW212607, the z-score was 1.39 (inactive).

GCAAUGAACUAUGAAGGCATT against Npm1: the z-score was 0.811 (active).

As for GGAAGACAUGAAAUUGUUCTT against Psma3, the z-score was -2.92 (inactive).

As to “GGACCAGCACCAUUUCCUATT against Tce4”, the z-score is -0.603 (inactive).

In the case of GGGAUCGAUCAAUCAUAACTT against Tcfap2c, the z-score was 1.8 (inactive).

As to CCUCGUUCCUAUCAUUAACTT against Sdccag8, the z-score is 0.858 (inactive).

Take GGGCUGAUGUGGGCUAAAUTT against 1110001E17Rik: the z-score is 4.07 (active).

As for “CCGAAAGAACACAAUCUAUTT against Ifi16”, the z-score is -0.1 (inactive).

Take “GGAACGAUCGAAACAAGAATT against Rarg”: the z-score is 3.59 (active).

On to “CGAUUAUGACCGAUAUAGATT against Fusip1”, for which the z-score was 0.823 (inactive).

For GGAACACCGAACAUAAAUATT against Gm610, the z-score is -0.526 (inactive).

GGAGAGAACUGGAAGAGAGTT against 0610040D20Rik: the z-score was -2.18 (inactive).

On to “GGGAUCAUUAAACUUUUCCTT against Taf11”, for which the z-score was 0.894 (inactive).

On to GGAGACGUGUCUGAAAGACTT against Glp2r, for which the z-score was -0.752 (inactive).

On to GGUGAAAUAGCUAAAUCAUTT against Usp15, for which the z-score is -0.572 (active).

On to “GGCUCAAGGACAGAUGAUGTT against Tra1”, for which the z-score is -0.94 (inactive).

As to GGCCAAGCUGAUCAAUAUATT against Oprd1, the z-score was -0.0592 (inactive).

Consider “GGAAAGUGUGUUCAUUAGUTT against Pla2g2d”, for which the z-score was -0.775 (inactive).

As for CCUCUCCAACAACCAACUATT against 2900010D03Rik, the z-score is -1.42 (inactive).

As for GGCGGUGAUCCAGGGUUUATT against Klc2, the z-score was -0.0337 (inactive).

Turning to “GCCACCUUGUUUCUCGAACTT against 1810008A18Rik”, the z-score was 0.925 (inactive).

Consider GGAUCCAAGUUCCUGGCUCTT against A330096I21Rik, for which the z-score was -0.601 (inactive).

In the case of “GCUUCACAAGCAGUGUACUTT against Slc37a1”, the z-score is 1.96 (active).

Regarding GGAGUUCAUUCUGAAUCAGTT against Etohi2, the z-score is -0.817 (inactive).

As for GGCUAGAGAAAUAGUGUUGTT against D6Ertd253e, the z-score was -0.28 (inactive).

In the case of GCUAGUGGUAAGUCAACCATT against D6Ertd349e, the z-score is -0.584 (inactive).

For GAAUCUAAAGAUGAACACCTT against 0610009B22Rik, the z-score is -0.48 (inactive).

GCUUACCUUGACCAACCUCTT against Chrng: the z-score is 1.84 (active).

Regarding “GGGUUUCUGUUAAUCCACATT against Hist1h3g”, the z-score is -1.25 (inactive).

As for CGAGAUCACGAGAUCGGUUTT against Prdm4, the z-score was 2.21 (inactive).

As to “GGGAAAUCAGUUUUACAAATT against Chl1”, the z-score is 2.76 (active).

For GGGACAUACAUAUCCUCCUTT against 1300013D05Rik, the z-score was 1.31 (inactive).

With GCCUUAAGUGGAUUUAGGATT against Hist1h2ae, the z-score is 1.22 (inactive).

“GGCAUUGUAGAGAUGACUCTT against 4732479N06Rik”: the z-score is 1.16 (inactive).

As for CCCUUCACAACUUCUUAAUTT against Olfr872, the z-score was 0.609 (inactive).

Turning to GGCCAUCAGAUAGUUUAAUTT against AW551984, the z-score is -0.3 (inactive).

With CCACUUUUUUAGAUCCCUGTT against AA960436, the z-score was -0.149 (inactive).

Turning to “CCUAUGCUAUGUAGUUUAATT against Adam21”, the z-score was 0.555 (active).

Turning to CCGGCAACAUGCGUGAAUUTT against Trpv4, the z-score is -0.769 (inactive).

In the case of CCUGGCUAAUGACUAGCUCTT against D730046L02Rik, the z-score is -0.501 (inactive).

Regarding GCUUCCUCUACAUCCUGCUTT against Kcnk15, the z-score is 2.57 (active).

In the case of “GGGAAGUCACUGAAGCCUGTT against Akr7a5”, the z-score is -0.538 (inactive).

In the case of GGAAAGCUACUGUCAGAGUTT against Olfr473, the z-score is 0.453 (inactive).

For the sequence “GGCCUUUCUGGAGAAGAUGTT against Stfa3”, the z-score was -0.717 (inactive).

For the sequence GGAUGUCCCACUGCUUUACTT against 5730466C23Rik, the z-score is -0.562 (inactive).

GCGAGUCGCUCAUAGUGAATT against AW822216: the z-score is 0.476 (inactive).

For the origin of these results see PubChem BioAssay AID1347423 (Functional Genomics Laboratory (NCATS/FGL), 2020).
